# Values joined by “and” are separate entries in the source; they are usually repeats but may differ in a detail not shown here. Equal values may be shown once. Records with an inconclusive call do not appear. Active and inactive are the calls of the source.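 Rule for the calls, unless noted: active = normalized viability below 100% at a tested concentration; inactive = the rest.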
# Legend:
# [1] = growth inhibition of DIPG glioma cells, dose response, cell-based, SU-DIPG-XVII, MIPE5.0, CellTiter-Glo, qHTS (AID 1347060; cut-off not given, nearly all actives have AC50 up to about 26 µM;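 note: cells exposed to compound for 48 hours before viability readout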); conditions: SU-DIPG-XVII viability, CellTiter-Glo ATP luminescence
# [2] = growth inhibition of DIPG glioma cells, dose response, cell-based, SU-DIPG-XIII, MIPE4.0, CellTiter-Glo, qHTS (AID 1347061; cut-off not given, nearly all actives have AC50 up to about 37 µM;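 note: cells exposed to compound for 48 hours before readout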); conditions: SU-DIPG-XIII viability, CellTiter-Glo ATP luminescence
# [3] = growth inhibition of DIPG glioma cells, dose response, cell-based, SU-DIPG-IV, MIPE4.0, CellTiter-Glo, qHTS (AID 1347063; cut-off not given, nearly all actives have AC50 up to about 30 µM;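 note: compound exposure lasted 48 hours before the viability readout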); conditions: SU-DIPG-IV viability, CellTiter-Glo ATP luminescence
# [4] = viability loss in pontine glioma line – cell-based, SU-DIPG-XXV, MIPE5.0, CellTiter-Glo, qHTS, dose response (AID 1347065; cut-off not given, nearly all actives have AC50 up to about 26 µM;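 note: cells exposed to compound for 48 hours before ATP readout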); conditions: CellTiter-Glo ATP luminescence
# [5] = modifiers of HSF1 nuclear foci, imaging, Selleck Cancer Library (AID 1347162; in the data active = plate-normalised HSF1 focus index below about 0.46); conditions: human cells, at 10 µM; SSMD: measured here: HSF1 foci SSMD mean; cell count: measured here: cell number; plate-normalised HSF1 focus index: stronger effect = lower value
# [6] = ovarian cancer cell viability with rucaparib, profiling panel, oncology-focused library, rucaparib conditional (AID 1508598); conditions: patient-derived ovarian cancer cells, CellTiter-Glo viability, 144 h, stronger effect = lower value
# [7] = LFS_MB_P medulloblastoma growth inhibition, cell-based, chromothripsis tumors, cisplatin or BGB combos (AID 1671449; in the data active = inhibition above about 80%;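 note: cells exposed for 96 hours; 0% = vehicle DMSO and 100% = killing by high DMSO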); conditions: LFS_MB_P medulloblastoma cells
# [8] = HDN33 neuroblastoma growth inhibition, cell-based, chromothripsis tumors, cisplatin or BGB combos (AID 1671450; in the data active = inhibition above about 80%;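 note: cells exposed to compound for four days; 0% = vehicle DMSO and 100% = cell killing by high DMSO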); conditions: HDN33 neuroblastoma cells, stronger effect = higher value
# [9] = ICB984 medulloblastoma cell growth inhibition, synergistic combos for chromothripsis tumors, cisplatin or BGB combos (AID 1671451; call rule not given here;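 note: cells exposed for 96 hours before readout; 0% = vehicle DMSO and 100% = killing by high DMSO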); conditions: ICB984 medulloblastoma cells, drug combinations, stronger effect = higher value
# [10] = HTB85 osteosarcoma cell growth inhibition, synergistic combos for chromothripsis tumors, BGB or cisplatin IC20 combos (AID 1671453; in the data active = inhibition above about 80%;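 note: cells exposed for 96 hours before readout; 0% = vehicle DMSO and 100% = high DMSO killing control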); conditions: HTB85 osteosarcoma cells, drug combinations, stronger effect = higher value
# [11] = MDA-MB-436 breast carcinoma cell growth inhibition, synergistic combos for chromothripsis tumors, BGB or cisplatin combos (AID 1671458; call rule not given here;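 note: cells exposed for 96 hours; 0% = vehicle DMSO and 100% = killing by high DMSO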); conditions: MDA-MB-436 breast carcinoma growth inhibition, drug combinations, stronger effect = higher value
# [12] = growth inhibition of BT084 medulloblastoma cells, cell-based, ICGC_MB145, cisplatin and BGB IC40 combos (AID 1671461; in the data active = inhibition above about 80%;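 note: cells exposed to drugs for 96 hours; 0% = vehicle DMSO and 100% = high DMSO full killing control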); conditions: drug combinations, stronger effect = higher value
# [13] = growth inhibition of RCMB18 medulloblastoma cells, cell-based, cisplatin and BGB IC40 combos (AID 1671462; in the data active = inhibition above about 80%;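 note: cells exposed to compound for four days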); conditions: stronger effect = higher value
smiles,measurement,setting,value
C[C@@H]1CN(CC(=O)Nc2ccc3c(c2)Cc2cccc(-c4cc(=O)cc(N5CCOCC5)o4)c2S3)C[C@H](C)O1,AC50,[1],23.5 µM (active)
same,outcome,[2],inactive
same,AC50,[3],13.2 µM (active)
same,AC50,[4],18.6 µM (active)
same,SSMD,[5],2.96
same,cell count,[5],6620
same,plate-normalised HSF1 focus index,[5],1.15 (inactive)
same,viability,"[6]; at 0.000305 µM, OCI-C5x cells, with rucaparib 10 µM, 100% = cells with rucaparib alone",106% (inactive)
same,viability,"[6]; at 0.000305 µM, OCI-C5x cells, without rucaparib",116% (inactive)
same,viability,"[6]; at 0.000305 µM, OCI-P5x cells, with rucaparib 20 µM, 100% = cells with rucaparib alone",111% (inactive)
same,viability,"[6]; at 0.000305 µM, OCI-P5x cells, without rucaparib",119% (inactive)
same,viability,"[6]; at 0.00122 µM, OCI-C5x cells, with rucaparib 10 µM, 100% = cells with rucaparib alone",108% (inactive)
same,viability,"[6]; at 0.00122 µM, OCI-C5x cells, without rucaparib",123% (inactive)
same,viability,"[6]; at 0.00122 µM, OCI-P5x cells, with rucaparib 20 µM, 100% = cells with rucaparib alone",108% (inactive)
same,viability,"[6]; at 0.00122 µM, OCI-P5x cells, without rucaparib",121% (inactive)
same,viability,"[6]; at 0.00488 µM, OCI-C5x cells, with rucaparib 10 µM, 100% = cells with rucaparib alone",112% (inactive)
same,viability,"[6]; at 0.00488 µM, OCI-C5x cells, without rucaparib",129% (inactive)
same,viability,"[6]; at 0.00488 µM, OCI-P5x cells, with rucaparib 20 µM, 100% = cells with rucaparib alone",108% (inactive)
same,viability,"[6]; at 0.00488 µM, OCI-P5x cells, without rucaparib",108% (inactive)
same,viability,"[6]; at 0.0195 µM, OCI-C5x cells, with rucaparib 10 µM, 100% = cells with rucaparib alone",113% (inactive)
same,viability,"[6]; at 0.0195 µM, OCI-C5x cells, without rucaparib",128% (inactive)
same,viability,"[6]; at 0.0195 µM, OCI-P5x cells, with rucaparib 20 µM, 100% = cells with rucaparib alone",104% (inactive)
same,viability,"[6]; at 0.0195 µM, OCI-P5x cells, without rucaparib",108% (inactive)
same,viability,"[6]; at 0.0781 µM, OCI-C5x cells, with rucaparib 10 µM, 100% = cells with rucaparib alone",110% (inactive)
same,viability,"[6]; at 0.0781 µM, OCI-C5x cells, without rucaparib",127% (inactive)
same,viability,"[6]; at 0.0781 µM, OCI-P5x cells, with rucaparib 20 µM, 100% = cells with rucaparib alone",107% (inactive)
same,viability,"[6]; at 0.0781 µM, OCI-P5x cells, without rucaparib",109% (inactive)
same,viability,"[6]; at 0.313 µM, OCI-C5x cells, with rucaparib 10 µM, 100% = cells with rucaparib alone",106% (inactive)
same,viability,"[6]; at 0.313 µM, OCI-C5x cells, without rucaparib",132% (inactive)
same,viability,"[6]; at 0.313 µM, OCI-P5x cells, with rucaparib 20 µM, 100% = cells with rucaparib alone",102% (inactive)
same,viability,"[6]; at 0.313 µM, OCI-P5x cells, without rucaparib",98.9% (active)
same,viability,"[6]; at 1.25 µM, OCI-C5x cells, with rucaparib 10 µM, 100% = cells with rucaparib alone",101% (inactive)
same,viability,"[6]; at 1.25 µM, OCI-C5x cells, without rucaparib",138% (inactive)
same,viability,"[6]; at 1.25 µM, OCI-P5x cells, with rucaparib 20 µM, 100% = cells with rucaparib alone",91.6% (active)
same,viability,"[6]; at 1.25 µM, OCI-P5x cells, without rucaparib",93.8% (active)
same,viability,"[6]; at 5 µM, OCI-C5x cells, with rucaparib 10 µM, 100% = cells with rucaparib alone",106% (inactive)
same,viability,"[6]; at 5 µM, OCI-C5x cells, without rucaparib",132% (inactive)
same,viability,"[6]; at 5 µM, OCI-P5x cells, with rucaparib 20 µM, 100% = cells with rucaparib alone",76.3% (active)
same,viability,"[6]; at 5 µM, OCI-P5x cells, without rucaparib",81.8% (active)
same,inhibition,"[7]; at 0.5 µM, stronger effect = higher value",-5.76% (inactive) and -8.68% (inactive)
same,inhibition,"[7]; measured here: combination with BGB IC20, at 0.005 µM",12.1% and -26.9%
same,inhibition,"[7]; measured here: combination with BGB IC40, at 0.005 µM",76.1% and -29.5%
same,inhibition,"[7]; measured here: combination with BGB IC40, at 0.05 µM",-11.7% and -51.5%
same,inhibition,"[7]; measured here: combination with cisplatin, at 0.5 µM, stronger effect = higher value",39.6% and -32.3%
same,inhibition,"[7]; measured here: combination with cisplatin, at 5 µM, stronger effect = higher value",-23.3% and -90%
same,inhibition,"[8]; BGB combo, at 5 µM",2.05% and 13.3%
same,inhibition,[8]; at 0.5 µM,-17.5% (inactive) and -12.8% (inactive)
same,inhibition,"[8]; cisplatin combo, at 5 µM",-12.4% and 5.9%
same,inhibition,"[8]; measured here: with BGB IC20 combination, at 0.5 µM",-16.8% and -1.93%
same,inhibition,"[8]; measured here: with cisplatin IC20 combination, at 0.5 µM",-12.5% and -11.1%
same,inhibition,"[8]; single agent, at 5 µM",-33.9% and 16.4%
same,inhibition,"[9]; BGB IC20 combo, at 0.005 µM",4.72% and 10.1%
same,inhibition,"[9]; BGB IC40 combo, at 0.005 µM",-39.9% and -9.84%
same,inhibition,"[9]; BGB IC40 combo, at 0.05 µM",3.85% and -15.8%
same,inhibition,[9]; at 0.5 µM,-19.3% (inactive) and -37.2% (inactive)
same,inhibition,"[9]; cisplatin combo, at 0.05 µM",-0.996% and -20%
same,inhibition,"[9]; cisplatin combo, at 0.5 µM",-20.2% and -42.2%
same,inhibition,"[9]; cisplatin combo, at 5 µM",2.43% and -58.6%
same,inhibition,"[9]; measured here: 5 uM single agent, at 5 µM",-28.1% and -5.43%
same,inhibition,[10]; at 0.5 µM,-24.8% (inactive) and -13.9% (inactive)
same,inhibition,"[10]; measured here: with BGB IC20, at 0.5 µM",-22.3% and -11.4%
same,inhibition,"[10]; measured here: with BGB IC20, at 5 µM",-3.78% and 16.9%
same,inhibition,"[10]; measured here: with cisplatin IC20, at 0.5 µM",-22.4% and -22.3%
same,inhibition,"[10]; measured here: with cisplatin IC20, at 5 µM",1.95% and -37.3%
same,inhibition,"[10]; single agent, at 5 µM",-2.38% and 8.59%
same,inhibition,[11]; at 0.5 µM,-6.48% (inactive) and -14.8% (inactive)
same,inhibition,"[11]; measured here: BGB combination, at 0.5 µM",-1.79% and -20.6%
same,inhibition,"[11]; measured here: BGB combination, at 5 µM",17.7% and 3.62%
same,inhibition,"[11]; measured here: cisplatin combination, at 0.5 µM",-20.7% and -21.7%
same,inhibition,"[11]; measured here: cisplatin combination, at 5 µM",7.96% and -7.31%
same,inhibition,[12]; at 0.5 µM,-1.92% (inactive) and -6.86% (inactive)
same,inhibition,"[12]; cisplatin combination, at 0.5 µM",-3.42% and -23.5%
same,inhibition,"[12]; cisplatin combination, at 5 µM",-136% and -3.01%
same,inhibition,"[12]; measured here: BGB IC40 combination 0.05 uM, at 0.05 µM",-6.42% and -21%
same,inhibition,"[12]; single agent, at 5 µM",4.22% and -18.6%
same,inhibition,[13]; at 0.5 µM,1.57% (inactive) and -21.5% (inactive)
same,inhibition,"[13]; cisplatin combo, at 5 µM",-0.721% and -71.8%
same,inhibition,"[13]; measured here: BGB IC40 combination, at 0.05 µM",9.68% and -19.2%
same,inhibition,"[13]; measured here: combination with cisplatin, at 0.5 µM",-13.6% and -9.04%
same,inhibition,"[13]; single agent, at 5 µM",36.4% and -12.2%
